In ChEMBL document CHEMBL1157539, “Thousands of chemical starting points for antimalarial lead identification” (Nature, 2010):
In all, about 13,000 compounds went through this assay and fewer than 10 showed an effect of 50% or more. These entries were drawn from the full list.

The molecules below were run on Plasmodium falciparum (assay: GSK_TCMDC: Inhibition of Plasmodium falciparum 3D7 LDH activity, using an LDH reporter assay. Test compounds present at 2uM).
Type: functional, organism-based
For `COc1ccc(-c2ccc(NC(=O)c3ccccc3)cc2)cc1CN1CCCN(C)CC1`, the inhibition was 3%.
`C=CCn1c(=N)c(C(=O)NCc2ccc(F)cc2)cc2c(=O)n3cccc(C)c3nc21` gave an inhibition of 0%.
`CC(C)(Oc1ccc(Cl)cc1)C(=O)NCCC1CCN(CCCCCNC(=O)/C=C/c2ccc(Cl)c(Cl)c2)CC1` showed an inhibition of 0%.
`OC(CNCCCCCCNCC(O)c1ccc(Cl)c(Cl)c1)c1ccc(Cl)c(Cl)c1` (stereo unspecified) gave an inhibition of 0%.
With `Cc1cccc2nc(-c3ccc(-c4ccc(NC(=O)C(=O)c5cccn5C)cc4)cc3)[nH]c12` the inhibition was 8%.
For `C[C@H]1CN(Cc2cccc(-c3cc(CNC(=O)c4cccc(CC5CCN(C)CC5)c4)ccc3F)c2)CCN1C`, the inhibition was 2%.
Work on `Nc1c(I)cc(C(=O)Nc2ccc3nc4c(c(N)c3c2)CCCC4)cc1I` yielded an inhibition of 2%.
`FC(F)(F)c1cccc(Nc2nc3nonc3nc2NC2C3CC4CC(C3)CC2C4)c1` (stereo unspecified) was tested, and the inhibition was 0%.
`COc1ccc2nccc([C@@H](O)CN3CCC(NCc4cc5cccc(O)c5[nH]4)CC3)c2c1` showed an inhibition of 0%.
In the case of `Fc1ccc2[nH]c(-c3cccc(-c4cccc(CN5CCN(c6cnccn6)CC5)c4)c3)nc2c1`, the inhibition is reported as 0%.
With `O=C(Cc1ccccc1)NC(c1ccc(Cl)cc1)c1ccc2cccnc2c1O` (stereo unspecified) the inhibition was 0%.
`Cc1noc(C)c1-c1ccc2c(Nc3ccccc3C(C)(C)C)c(C(=O)NCc3ccccc3)cnc2c1` was tested, and the inhibition was 0%.
With `Cc1cccc2nc(-c3ccc(-c4cccc(NC(=O)c5cncn5C)c4)s3)[nH]c12` the inhibition was 0%.
`CC(C)CNCc1cccc(-c2cccc(CN(CCCN3CCN(C)CC3)C(=O)CCC3CCCC3)c2)c1` showed an inhibition of 0%.
With `Cc1cc(NC2CCN(CC3CCCCC3)C2)nc(Nc2ccc(Cl)cc2)n1` (stereo unspecified) the inhibition was 0%.
For `Cc1noc(C)c1-c1ccc2c(Nc3cccc4c3-c3ccccc3C4=O)c(C(=O)NCc3ccccc3I)cnc2c1`, the inhibition was 2%.
`CC(=O)Nc1ccc(OCCCCN(Cc2ccccc2C(F)(F)F)c2ccc(C#N)c(C(F)(F)F)c2)c(Cl)c1` showed an inhibition of 0%.
`COc1ccc(-c2cccc(NC(=O)c3ccc(Cl)cc3)c2)cc1CN1CCNCC1` gave an inhibition of 0%.
Molecule `COc1ccc2c(NN=Cc3ccc(F)cc3)ccnc2c1` has an inhibition of 0%.
For `COc1ccc(C=NN=c2cc(C)[nH]c3ccccc23)cc1OC`, the inhibition was 0%.
Molecule `COC(=O)c1cccc(CNCc2ccc(-c3cccc(-c4nc5cc(C(F)(F)F)ccc5[nH]4)c3)cc2)c1` has an inhibition of 6%.
`CCn1c(-c2nonc2N)nc2c(-c3ccccc3)ncc(OCCCCNCCc3ncc[nH]3)c21` gave an inhibition of 0%.
With `CCc1c[nH]c2c(N3CCCS3(=O)=O)cc(C(=O)N[C@@H](Cc3ccccc3)[C@H](O)CNC(C)(C)CCCC(C)C)cc12` the inhibition was 0%.
With `COc1ccc(C2CCC(NCCCCNC(=O)c3ccc(NC(=O)c4ccc(Cl)cc4)cc3)CC2)cc1` (stereo unspecified) the inhibition was 0%.
`Cc1c(-c2ccc(C(=O)NC3CC(C)(C)NC(C)(C)C3)cc2)[nH]c2cc(Cl)c(Cl)cc12` was tested, and the inhibition was 0%.
`O=C(Nc1cccc(F)c1)c1ccc(C(=O)NC2CCN(CC3CCCCC3)CC2)cc1` was tested, and the inhibition was 0%.
`CC(C)NCc1ccc(-c2ccc(NC(=O)c3ccc(C#N)cc3)cc2)cc1` gave an inhibition of 0%.
For `FC(F)(F)c1ccc2[nH]c(-c3ccc(-c4cccc(CN5CCN(c6ccncc6)CC5)c4)cc3)nc2c1`, the inhibition was 2%.
Molecule `O=C(Nc1nc(-c2ccccn2)cc2ccccc12)c1cccc(Cl)c1` has an inhibition of 0%.
In the case of `NC(=O)C1CCN(Cc2cccc(-c3cccc(-c4nc5cc(F)ccc5[nH]4)c3)c2)CC1`, the inhibition is reported as 3%.
`CC(C)(C)c1ccc(CNC(=O)c2ccc(CNC3CCC(N)CC3)s2)cc1` (stereo unspecified) gave an inhibition of 4%.
Molecule `CC1(C)N=C(N)N=C(N)N1c1ccc(Cl)c(Cl)c1` has an inhibition of 0%.
In the case of `Cc1cc(=NN=Cc2ccccc2Cl)c2ccc(F)cc2[nH]1`, the inhibition is reported as 0%.
`Cc1cc(CNCCCCCCCNCc2ccc(-c3ccccc3)cc2)ccc1O` showed an inhibition of 0%.
`Cc1cc(=NN=Cc2ccc(F)cc2)c2ccc(C(F)(F)F)cc2[nH]1` showed an inhibition of 0%.
In the case of `COc1cc(C=NN=c2cc(C)[nH]c3ccccc23)cc(OC)c1OC`, the inhibition is reported as 0%.
`O=C(NCCc1ccccc1)N(Cc1ccccc1-c1ccc(CNC2CCCC2)cc1)C1CCN(Cc2ccccc2)CC1` was tested, and the inhibition was 1%.
In the case of `CCN(CC)CCN(Cc1ccc(-c2ccc(C(F)(F)F)cc2)cc1)C(=O)Cn1c(CCc2cccc(F)c2F)nc(=O)c2ccc(F)cc21`, the inhibition is reported as 3%.
For `COc1ccc(CNCc2ccc(F)cc2)cc1-c1ccc(OC)c(S(=O)(=O)NCCN2CCCC2)c1`, the inhibition was 5%.
Molecule `COc1ccc2c(N/N=C/c3cccc([N+](=O)[O-])c3)ccnc2c1` has an inhibition of 5%.
For `CCCCN1CCN(CCCNc2c3ccccc3nc3ccccc23)CC1`, the inhibition was 0%.
`CON=Cc1ccn(-c2ccc(O)c3c2C[C@H]2C[C@H]4[C@H](N(C)C)C(O)=C(C(N)=O)C(=O)[C@@]4(O)C(O)=C2C3=O)c1` gave an inhibition of 0%.
Molecule `CN(C)Cc1ccc(-c2ccc3c(Nc4ccc(Cl)cc4F)ccnc3c2)o1` has an inhibition of 0%.
`CN(C)c1ccc(-c2nc3cc(N)ccc3[nH]2)cc1` gave an inhibition of 0%.
Molecule `Cc1cc(O)c(-c2cccc(Oc3ccc(Cl)cc3)c2)c(C)n1` has an inhibition of 0%.
For `O=C(CNC(=O)c1ccc(O)cc1)Nc1ccc(-c2cccc(-c3nc4cc(C(F)(F)F)ccc4[nH]3)c2)cc1`, the inhibition was 3%.
Molecule `CCOc1cc[nH]c(=O)n1` has an inhibition of 5%.
Molecule `O=C(NCCCCN1CCC(c2ccc3c(c2OCCO)CCCC3)CC1)c1ccc2oc(-c3ccc(C(F)(F)F)cc3)cc2c1` has an inhibition of 4%.
In the case of `FC(F)(F)COc1ccc2ccccc2c1CCNCCCCNCCc1c(OCC(F)(F)F)ccc2ccccc12`, the inhibition is reported as 0%.
Molecule `COc1ccc2nccc(N3CCC(CCNCc4cc5c(cn4)OCCO5)CC3)c2n1` has an inhibition of 7%.
For `Cc1c2ccc(N(C)c3ccnc(Nc4ccc5c(c4)nc(NC(C)C)n5C)n3)cc2nn1C`, the inhibition was 0%.
Molecule `COc1ccc(CNC(=O)Nc2cccc(-c3csc(NC(=N)N)n3)c2)cc1` has an inhibition of 1%.
`O=C(C=Cc1ccc(Cl)c(Cl)c1)NCCCCCN1CCC(CCNC(=O)/C=C/c2ccccc2)CC1` was tested, and the inhibition was 0%.
Molecule `CCN(CC)CCN(Cc1ccc(-c2ccc(C(F)(F)F)cc2)cc1)C(=O)Cn1c(CCc2ccc(F)cc2)nc(=O)c2ccccc21` has an inhibition of 0%.
Molecule `Cn1cccc1C(=O)C(=O)Nc1cccc(-c2ccc(-c3nc4cc(C(F)(F)F)ccc4[nH]3)cc2)c1` has an inhibition of 0%.
Work on `CC(=O)Nc1ccc(C(=O)Nc2cccc(-c3cccc(-c4nc5cc(F)ccc5[nH]4)c3)c2)cn1` yielded an inhibition of 1%.
